# Reference: PubChem BioAssay (EPA / NIEHS)
# Where “and” joins values, the source holds several entries; their conditions need not be identical. Identical values can stand only once. Some compounds were tested as several samples or in several runs, with calls that do not always agree. Calls of active or inactive are those of the source. The calls were made as follows: active = hit-call score of the fitted dose curve at least 0.9, where 1 is the maximum; inactive = score below 0.9.
# Columns and labels:
# [1] = ATG_EGR_CIS: Attagene CIS-FACTORIAL HepG2 Assay for human Early Growth Response 1 (EGR1) (AID 2282938); settings: HepG2 Attagene CIS-FACTORIAL EGR reporter mRNA; actives raise or lower the signal
# Method in brief: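 Transient transfection of human HepG2 with multiple cis-regulated reporter units, chemical exposure 24 h, total RNA isolated. Reverse transcription, PCR, fluorescent labelling and capillary electrophoresis quantify reporter transcripts; activity fitted bidirectionally against DMSO.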
# [2] = ATG_M_19_CIS: Attagene CIS-FACTORIAL HepG2 Assay for M19 Transcription Factor (Internal Marker) (AID 2282939); settings: HepG2 Attagene CIS-FACTORIAL M19 internal marker reporter; actives raise or lower the signal
# Method in brief: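 Background-control endpoint from a multiplexed HepG2 reporter panel. Cells carrying cis-regulated reporter constructs are treated 24 h, then reporter transcripts are amplified, fluorescently labelled and sized by capillary electrophoresis. DMSO defines baseline.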
# [3] = ATG_ERE_CIS: Attagene CIS-FACTORIAL HepG2 Assay for Estrogen Response Element (ERE) (AID 2282940); settings: HepG2 ERE cis-reporter, Attagene RNA transcript; actives raise or lower the signal
# Method in brief: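 Cells used were human hepatoma HepG2, transfected with multiple reporter transcription units under cis-regulatory promoters. Reporter mRNA, read 24 h post-dosing via fluorescent RT-PCR products on capillary electrophoresis, was fitted bidirectionally relative to DMSO.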
# [4] = ATG_Ets_CIS: Attagene CIS-FACTORIAL HepG2 Assay for human Erythroblast Transformation Specific (ETS) (AID 2282941); settings: HepG2 ETS cis-reporter transcription, actives raise or lower the signal
# Method in brief: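 HepG2 cells transiently transfected with cis-promoter reporter transcription units were dosed for 24 h; reporter mRNA was measured by RT-PCR, 6-FAM primer extension, HpaI digestion and capillary electrophoresis, with bidirectional fitting against DMSO baseline.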
# [5] = molecular target: Hepatocyte nuclear factor 3-beta (Homo sapiens) (UniProt Q9Y261); experiment: ATG_FoxA2_CIS: Attagene CIS-FACTORIAL HepG2 Assay for human Forkhead box A2 (FOXA2) (AID 2282942); settings: HepG2 cis-reporter transcription factor activity, 24 h; actives raise or lower the signal
# Method in brief: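 Transient MRTU transfection of HepG2 liver cells; 24 h treatment; total RNA → oligo(dT) RT → PCR → FAM primer extension → HpaI cut → CE. Bidirectional fit vs DMSO.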
# [6] = ATG_FoxO_CIS: Attagene CIS-FACTORIAL HepG2 Assay for human Forkhead box O (FoxO) (AID 2282943); settings: HepG2 Attagene cis-reporter, FoxO element, mRNA; actives raise or lower the signal
# Method in brief: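 Human hepatoma HepG2 cells carry transiently introduced reporter transcription units controlled by cis promoter elements. Chemical treatment lasted 24 h, and mRNA signal was compared with DMSO.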
# [7] = ATG_GATA_CIS: Attagene CIS-FACTORIAL HepG2 Assay for human GATA Binding Protein (AID 2282944); settings: HepG2 GATA cis-element reporter, Attagene multiplex mRNA; actives raise or lower the signal
# Method in brief: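 Endogenous transcription factor activity was captured through cis-promoter-driven reporters in transfected HepG2 cells. After 24 h exposure, reporter transcripts were quantified by RT-PCR with fluorescent capillary electrophoresis, and responses fitted both directions against DMSO.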
# [8] = ATG_GLI_CIS: Attagene CIS-FACTORIAL HepG2 Assay for human Zinc Finger Protein GLI1 (AID 2282945); settings: HepG2, Attagene cis-factorial reporter mRNA, GLI element; actives raise or lower the signal
# Method in brief: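 Bidirectional curve fits relative to DMSO, using reporter mRNA levels from RT-PCR plus capillary electrophoresis. Cells were HepG2 transiently carrying cis-regulated reporter constructs, harvested 24 h after dosing.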
# [9] = ATG_ISRE_CIS: Attagene CIS-FACTORIAL HepG2 Assay for human Interferon Regulatory Factor 1 (IRF1) binding to an Interferon-Stimulated Response Element (ISRE) (AID 2282948); settings: HepG2 ISRE cis-reporter (Attagene), mRNA transcription readout; actives raise or lower the signal
# Method in brief: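 HepG2 cells transiently transfected with multiplexed cis-promoter reporter units; after 24 h compound exposure, reporter mRNA quantified by RT-PCR, FAM labelling, HpaI digestion and capillary electrophoresis. Bidirectional fit versus DMSO baseline.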
# [10] = ATG_M_32_CIS: Attagene CIS-FACTORIAL HepG2 Assay for M32 Transcription Factor (Internal Marker) (AID 2282949); settings: HepG2 Attagene cis-factorial M32 reporter, mRNA; actives raise or lower the signal;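 also: background control marker of the multiplexed CIS panel rather than a real target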
# Method in brief: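 Internal background marker read-out: RT-PCR/capillary electrophoresis fluorescence of reporter transcripts from transiently transfected HepG2 cells after 24 h chemical exposure. Activity fitted bidirectionally relative to DMSO negative control.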
# [11] = ATG_M_06_CIS: Attagene CIS-FACTORIAL HepG2 Assay for M06 Transcription Factor (Internal Marker) (AID 2282950); settings: HepG2 Attagene CIS-FACTORIAL M06 internal marker reporter; actives raise or lower the signal
# Method in brief: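 Steps: transfect HepG2 with multiplexed cis-element reporter constructs; dose chemical 24 h; extract RNA with DNase treatment; reverse-transcribe, PCR-amplify, 6-FAM label, HpaI digest; separate fragments by capillary electrophoresis. Activity fitted both directions versus DMSO.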
# [12] = molecular target: Hypoxia-inducible factor 1-alpha (Homo sapiens) (UniProt Q16665); experiment: ATG_HIF1a_CIS: Attagene CIS-FACTORIAL HepG2 Assay for human Hypoxia Inducible Factor 1 (HIF1A) (AID 2282951); settings: HepG2 Attagene cis-factorial HIF1a reporter transcription; actives raise or lower the signal
# Method in brief: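 Transient MRTU transfection of human HepG2 liver cells, 24 h compound treatment, then total RNA isolation, oligo(dT) reverse transcription, PCR amplification, fluorescent labelling and capillary electrophoresis of reporter fragments. Gain or loss relative to DMSO.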
# [13] = molecular target: Hepatocyte nuclear factor 6 (Homo sapiens) (UniProt Q9UBC0); experiment: ATG_HNF6_CIS: Attagene CIS-FACTORIAL HepG2 Assay for human Hepatocyte Nuclear Factor 6 (HNF6) (AID 2282952); settings: HepG2 Attagene cis-factorial HNF6 reporter transcription; actives raise or lower the signal
# Method in brief: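 HepG2 cells transiently transfected with cis-element-driven multiplexed reporter units measuring endogenous transcription factor activity. After 24 h exposure, reporter mRNA quantified by RT-PCR, FAM-labelled fragments and capillary electrophoresis; bidirectional fitting versus DMSO.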
# [14] = molecular target: Heat shock factor protein 1 (Homo sapiens) (UniProt Q00613); experiment: ATG_HSE_CIS: Attagene CIS-FACTORIAL HepG2 Assay for human Heat Shock Transcription Factor 1 (HSE) (AID 2282953); settings: HepG2 HSE cis-reporter, Attagene RNA transcription; actives raise or lower the signal
# Method in brief: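 Cells were transfected with cis-element-driven reporter constructs, dosed for 24 h, then total RNA was reverse-transcribed and reporter cDNA amplified, FAM-labelled and digested with HpaI. Fragments were resolved by capillary electrophoresis; gain or loss was fitted against DMSO.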
# [15] = ATG_MRE_CIS: Attagene CIS-FACTORIAL HepG2 Assay for human Metal Responsive Element (MRE) (AID 2282954); settings: HepG2 MRE cis-reporter transcription, Attagene multiplex; actives raise or lower the signal
# Method in brief: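 After a 24 h chemical exposure, transiently transfected HepG2 cells yield RNA whose reporter sequences are amplified, FAM-labelled and sized by capillary electrophoresis. Curves are fitted bidirectionally relative to DMSO.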
# [16] = ATG_M_61_CIS: Attagene CIS-FACTORIAL HepG2 Assay for M61 Transcription Factor (Internal Marker) (AID 2282937); settings: HepG2 Attagene CIS-FACTORIAL M61 internal marker reporter; actives raise or lower the signal
# Method in brief: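 Human liver HepG2, transient MRTU transfection (cis promoter elements), 24 h compound. Total RNA → oligo(dT) RT → PCR → FAM label → HpaI → CE. Internal background marker; bidirectional fitting, DMSO = baseline.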
# [17] = ATG_PBREM_CIS: Attagene CIS-FACTORIAL HepG2 Assay for human Phenobarbital-responsive Enhancer Module (PBREM) (AID 2282955); settings: HepG2 PBREM cis-reporter, Attagene multiplexed transcription; actives raise or lower the signal
# Method in brief: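 Endogenous transcription factors in human liver HepG2 cells drive a PBREM cis-element reporter, whose transcript level after 24 h treatment is quantified by RT-PCR with capillary electrophoresis; activity fitted in both directions against DMSO.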
# [18] = molecular target: Bile acid receptor (Homo sapiens) (UniProt Q96RI1); experiment: ATG_IR1_CIS: Attagene CIS-FACTORIAL HepG2 Assay for human Nuclear Receptor Subfamily 1 Group H Member 4 (NR1H4), IR1 submotif (AID 2282946); settings: IR1 reporter transcription, actives raise or lower the signal
# Method in brief: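 Cells (human HepG2) carry transiently transfected cis-promoter reporter transcription units. Compounds are incubated 24 h, total RNA is reverse-transcribed and amplified, and labelled fragments are resolved by capillary electrophoresis. Curves use DMSO as baseline.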
# Sequence of Hepatocyte nuclear factor 3-beta (Homo sapiens) (Q9Y261 whole entry, looked up): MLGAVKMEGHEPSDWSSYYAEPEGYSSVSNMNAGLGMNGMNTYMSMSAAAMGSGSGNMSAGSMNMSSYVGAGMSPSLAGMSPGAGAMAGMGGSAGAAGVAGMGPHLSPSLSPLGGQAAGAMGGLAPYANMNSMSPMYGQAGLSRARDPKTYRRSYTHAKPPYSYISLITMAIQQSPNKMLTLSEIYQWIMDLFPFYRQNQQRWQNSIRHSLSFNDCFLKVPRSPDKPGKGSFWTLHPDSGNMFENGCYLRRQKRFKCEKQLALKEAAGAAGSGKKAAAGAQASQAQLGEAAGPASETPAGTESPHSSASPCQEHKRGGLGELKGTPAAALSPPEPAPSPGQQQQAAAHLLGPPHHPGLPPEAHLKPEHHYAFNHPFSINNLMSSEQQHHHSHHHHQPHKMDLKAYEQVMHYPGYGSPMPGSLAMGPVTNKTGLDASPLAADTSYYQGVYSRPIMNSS
# Sequence of Heat shock factor protein 1 (Homo sapiens) (Q00613 whole entry, looked up, the tested form may be a part): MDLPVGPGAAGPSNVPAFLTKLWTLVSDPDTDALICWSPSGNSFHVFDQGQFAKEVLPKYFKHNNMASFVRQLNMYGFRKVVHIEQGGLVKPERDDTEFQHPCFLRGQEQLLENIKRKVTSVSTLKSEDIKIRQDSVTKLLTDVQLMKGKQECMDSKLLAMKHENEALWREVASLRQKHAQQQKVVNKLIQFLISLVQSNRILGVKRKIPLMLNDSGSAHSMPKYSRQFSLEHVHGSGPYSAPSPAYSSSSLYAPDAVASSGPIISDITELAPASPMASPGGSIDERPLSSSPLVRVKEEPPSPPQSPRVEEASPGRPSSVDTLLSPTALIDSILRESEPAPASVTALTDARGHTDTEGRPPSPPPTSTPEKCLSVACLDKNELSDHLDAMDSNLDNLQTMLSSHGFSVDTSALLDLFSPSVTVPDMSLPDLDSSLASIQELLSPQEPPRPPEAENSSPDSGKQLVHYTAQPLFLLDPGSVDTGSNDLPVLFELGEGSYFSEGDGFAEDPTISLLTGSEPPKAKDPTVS
# Sequence of Bile acid receptor (Homo sapiens) (Q96RI1 whole entry, looked up, the tested form may be a part): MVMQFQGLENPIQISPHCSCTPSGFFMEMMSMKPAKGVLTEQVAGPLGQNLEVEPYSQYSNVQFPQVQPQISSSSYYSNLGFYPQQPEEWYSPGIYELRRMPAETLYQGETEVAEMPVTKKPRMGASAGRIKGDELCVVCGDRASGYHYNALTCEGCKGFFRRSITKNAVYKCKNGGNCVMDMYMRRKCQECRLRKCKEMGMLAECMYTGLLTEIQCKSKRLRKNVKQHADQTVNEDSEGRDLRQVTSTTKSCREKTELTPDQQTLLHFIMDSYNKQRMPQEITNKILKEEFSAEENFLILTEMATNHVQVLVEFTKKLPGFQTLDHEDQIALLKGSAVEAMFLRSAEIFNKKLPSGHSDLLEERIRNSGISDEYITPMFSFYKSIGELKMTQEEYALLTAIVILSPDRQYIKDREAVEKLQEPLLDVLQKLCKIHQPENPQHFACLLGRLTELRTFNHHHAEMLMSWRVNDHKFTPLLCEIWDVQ
# Sequence of Hypoxia-inducible factor 1-alpha (Homo sapiens) (Q16665 whole entry, looked up, the tested form may be a part): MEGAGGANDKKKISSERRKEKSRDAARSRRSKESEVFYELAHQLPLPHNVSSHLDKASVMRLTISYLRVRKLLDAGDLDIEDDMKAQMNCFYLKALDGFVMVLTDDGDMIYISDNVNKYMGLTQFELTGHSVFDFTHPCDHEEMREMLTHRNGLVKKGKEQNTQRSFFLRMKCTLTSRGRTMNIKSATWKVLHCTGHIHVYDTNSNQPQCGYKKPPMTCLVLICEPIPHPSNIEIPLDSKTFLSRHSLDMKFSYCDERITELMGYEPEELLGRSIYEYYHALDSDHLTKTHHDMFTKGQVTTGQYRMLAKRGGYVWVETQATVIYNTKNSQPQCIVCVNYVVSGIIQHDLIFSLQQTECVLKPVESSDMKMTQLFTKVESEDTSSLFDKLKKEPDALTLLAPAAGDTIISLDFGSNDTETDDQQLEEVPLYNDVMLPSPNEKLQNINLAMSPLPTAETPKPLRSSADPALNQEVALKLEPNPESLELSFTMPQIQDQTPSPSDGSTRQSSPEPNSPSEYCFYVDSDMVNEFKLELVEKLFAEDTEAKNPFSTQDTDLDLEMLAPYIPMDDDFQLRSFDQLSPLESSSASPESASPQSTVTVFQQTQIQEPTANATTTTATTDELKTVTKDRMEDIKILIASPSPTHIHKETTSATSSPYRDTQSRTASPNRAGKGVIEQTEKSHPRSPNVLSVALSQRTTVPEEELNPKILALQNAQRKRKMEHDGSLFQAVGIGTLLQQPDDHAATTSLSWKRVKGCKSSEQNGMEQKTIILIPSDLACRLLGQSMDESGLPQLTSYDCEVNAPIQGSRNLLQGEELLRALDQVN
# Sequence of Hepatocyte nuclear factor 6 (Homo sapiens) (Q9UBC0 whole entry, looked up, the tested form may be a part): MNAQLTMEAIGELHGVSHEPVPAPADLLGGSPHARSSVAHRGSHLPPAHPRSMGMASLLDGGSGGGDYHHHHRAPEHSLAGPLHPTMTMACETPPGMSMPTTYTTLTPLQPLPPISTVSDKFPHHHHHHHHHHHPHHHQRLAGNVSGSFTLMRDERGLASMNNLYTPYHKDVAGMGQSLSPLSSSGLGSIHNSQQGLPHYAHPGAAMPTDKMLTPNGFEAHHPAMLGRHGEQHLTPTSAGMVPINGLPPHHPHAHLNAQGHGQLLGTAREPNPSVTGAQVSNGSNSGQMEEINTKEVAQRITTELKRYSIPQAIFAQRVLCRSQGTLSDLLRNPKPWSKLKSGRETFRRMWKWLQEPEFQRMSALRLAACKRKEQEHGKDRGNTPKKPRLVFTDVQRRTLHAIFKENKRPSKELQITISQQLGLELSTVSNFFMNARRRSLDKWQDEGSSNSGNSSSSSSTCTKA
smiles,measurement,setting,value
C=CC(N)=O,outcome,[1],inactive
same,outcome,[2],inactive
same,outcome,[3],inactive
same,outcome,[4],inactive
same,outcome,[5],inactive
same,outcome,[6],inactive
same,outcome,[7],inactive
same,outcome,[8],inactive
same,outcome,[9],inactive
same,outcome,[10],inactive
same,outcome,[11],inactive
same,AC50,[12],26 µM (active)
same,outcome,[13],inactive
same,outcome,[14],inactive
same,outcome,[15],inactive
CCCCCCOC(=O)c1ccccc1C(=O)OCCCCCC,outcome,[1],inactive
same,outcome,[2],inactive
same,AC50,[3],4.15 µM (active)
same,outcome,[4],inactive
same,outcome,[5],inactive
same,outcome,[6],inactive
same,outcome,[7],inactive
same,outcome,[9],inactive
same,outcome,[10],inactive
same,outcome,[12],inactive
same,outcome,[13],inactive
same,outcome,[14],inactive
same,outcome,[15],inactive
Cc1ccccc1CO[C@@H]1C[C@@]2(C(C)C)CC[C@]1(C)O2,outcome,[16],inactive
same,outcome,[1],inactive
same,outcome,[2],inactive
same,outcome,[4],inactive
same,outcome,[5],inactive
same,outcome,[6],inactive
same,outcome,[7],inactive
same,outcome,[8],inactive
same,outcome,[9],inactive
same,outcome,[10],inactive
same,outcome,[11],inactive
same,outcome,[12],inactive
same,outcome,[14],inactive
same,outcome,[15],inactive
same,outcome,[17],inactive
ClC(Cl)=C(c1ccc(Cl)cc1)c1ccc(Cl)cc1,outcome,[16],inactive
same,outcome,[1],inactive
same,AC50,[2],129 µM (active)
same,outcome,[2],inactive
same,AC50,[3],14 µM (active) [middle of 4 runs]
same,outcome,[4],inactive
same,outcome,[5],inactive
same,outcome,[6],inactive
same,AC50,[7],155 µM (active)
same,outcome,[7],inactive
same,AC50,[18],21.5 µM (active) and 27.7 µM (active) and 184 µM (active)
same,outcome,[18],inactive
same,AC50,[9],100 µM (active)
same,outcome,[9],inactive
same,outcome,[10],inactive
same,AC50,[12],169 µM (active)
same,outcome,[12],inactive
same,AC50,[14],174 µM (active)
same,outcome,[14],inactive
same,AC50,[15],156 µM (active)
same,outcome,[15],inactive
same,outcome,[17],inactive
O=NN(c1ccccc1)c1ccccc1,outcome,[1],inactive
same,outcome,[2],inactive
same,AC50,[3],26.1 µM (active)
same,outcome,[4],inactive
same,outcome,[5],inactive
same,outcome,[6],inactive
same,outcome,[7],inactive
same,outcome,[18],inactive
same,outcome,[9],inactive
same,outcome,[10],inactive
same,outcome,[11],inactive
same,outcome,[12],inactive
same,outcome,[14],inactive
same,outcome,[15],inactive
COc1ccc(O)c(C(C)(C)C)c1,AC50,[1],100 µM (active)
same,outcome,[2],inactive
same,outcome,[3],inactive
same,AC50,[4],111 µM (active)
same,outcome,[5],inactive
same,outcome,[6],inactive
same,outcome,[7],inactive
same,outcome,[18],inactive
same,outcome,[9],inactive
same,outcome,[10],inactive
same,outcome,[11],inactive
same,AC50,[12],52.6 µM (active)
same,outcome,[13],inactive
same,outcome,[14],inactive
same,AC50,[15],148 µM (active)
CC(C)(c1ccccc1)c1ccc(O)cc1,AC50,[1],48.7 µM (active)
same,outcome,[1],inactive
same,outcome,[2],inactive
same,AC50,[3],435 nM (active) [middle of 4 runs]
same,outcome,[4],inactive
same,outcome,[5],inactive
same,outcome,[6],inactive
same,AC50,[7],52.1 µM (active)
same,outcome,[7],inactive
same,AC50,[18],33.4 µM (active)
same,outcome,[18],inactive
same,outcome,[9],inactive
same,outcome,[10],inactive
same,outcome,[11],inactive
same,AC50,[12],52.5 µM (active) and 12.7 µM (active)
same,outcome,[12],inactive
same,AC50,[14],54.7 µM (active)
same,outcome,[14],inactive
same,AC50,[15],33.4 µM (active) and 52.1 µM (active) and 43.1 µM (active)
same,outcome,[15],inactive
